# Test results as given in PMC4336329 (PLoS ONE, 2015).
# Hit rate of the full screen: of about 310,000 compounds, about 14,000 (4.5%) showed an effect of 50% or more. Effects have a minus sign here. This is one part of a sample in which strong results are shown more often than they occur.
# Target: human ether-à-go-go-related gene (hERG) potassium channel (human, UniProt Q12809)
# Assay: primary screen, population patch clamp on CHO cells stably expressing hERG; higher = less effect of the substance
# 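Also: peak tail current of the secondary pulse compared with the same well before compound.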
# Chain of human ether-à-go-go-related gene (hERG) potassium channel (Q12809 whole entry, looked up): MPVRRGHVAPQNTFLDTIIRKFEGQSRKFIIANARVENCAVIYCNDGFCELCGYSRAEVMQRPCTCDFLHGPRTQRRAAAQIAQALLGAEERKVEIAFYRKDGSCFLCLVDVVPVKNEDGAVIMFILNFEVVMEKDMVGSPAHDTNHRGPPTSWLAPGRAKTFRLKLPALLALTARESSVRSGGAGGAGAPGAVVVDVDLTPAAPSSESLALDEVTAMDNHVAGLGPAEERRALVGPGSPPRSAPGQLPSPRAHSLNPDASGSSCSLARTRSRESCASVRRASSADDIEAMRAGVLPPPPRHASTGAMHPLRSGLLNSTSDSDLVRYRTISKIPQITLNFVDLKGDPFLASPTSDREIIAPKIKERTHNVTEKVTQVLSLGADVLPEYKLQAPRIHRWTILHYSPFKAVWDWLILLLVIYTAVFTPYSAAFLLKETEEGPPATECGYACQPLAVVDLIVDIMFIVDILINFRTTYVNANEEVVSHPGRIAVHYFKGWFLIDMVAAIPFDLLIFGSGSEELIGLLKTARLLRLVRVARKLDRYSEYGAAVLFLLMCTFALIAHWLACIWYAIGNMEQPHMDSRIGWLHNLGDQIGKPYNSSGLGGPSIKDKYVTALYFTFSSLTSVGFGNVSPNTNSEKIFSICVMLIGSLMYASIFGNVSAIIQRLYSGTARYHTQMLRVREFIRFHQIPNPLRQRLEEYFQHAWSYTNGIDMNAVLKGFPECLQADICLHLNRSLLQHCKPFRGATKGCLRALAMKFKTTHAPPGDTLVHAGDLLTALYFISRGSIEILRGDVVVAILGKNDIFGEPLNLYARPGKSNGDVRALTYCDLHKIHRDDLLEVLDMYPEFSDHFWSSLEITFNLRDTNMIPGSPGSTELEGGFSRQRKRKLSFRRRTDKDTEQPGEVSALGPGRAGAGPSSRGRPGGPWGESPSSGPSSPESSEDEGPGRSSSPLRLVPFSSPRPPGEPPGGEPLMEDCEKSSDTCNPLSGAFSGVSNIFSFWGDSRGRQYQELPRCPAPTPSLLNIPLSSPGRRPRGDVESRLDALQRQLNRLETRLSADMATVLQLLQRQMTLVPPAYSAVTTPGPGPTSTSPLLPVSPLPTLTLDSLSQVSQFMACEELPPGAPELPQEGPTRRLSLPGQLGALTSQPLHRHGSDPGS
row,SMILES,"hERG current change (%, negative = inhibition) at 10uM"
1,Clc1ccc(CSc2ccc(-c3cccnc3)nn2)cc1,-48.6%
2,COc1ccccc1NC(=O)c1cc(S(=O)(=O)N2CCC3(CC2)OCCO3)ccc1F,-4.73%
3,COc1cc(CN2CCN(Cc3ccc(C)cc3)C(CCO)C2)cc(OC)c1O (stereo not shown),-51.6%
4,CCN(CC)N=Nc1ccc(S(=O)(=O)N2CCSC2C(=O)[O-])cc1.[K+] (stereo not shown),28.2%
5,CCN1CCN(CC(O)COCc2cc(OC)c(OC)c(OC)c2)CC1.Cl (stereo not shown),22.2%
6,CC(=O)N(CCC(Cc1ccccc1)c1ccco1)Cc1ccco1 (stereo not shown),-28.4%
7,CCOC(CC(=O)NNC(=O)c1c(-c2ccccc2Cl)noc1C)OCC,17.7%
8,Cc1ccc(-c2nc3ccccc3c(=O)n2-c2ccc(O)cc2)cc1,-3.92%
9,CCn1ccnc1CN(C)Cc1cn(-c2ccc(C)cc2)nc1-c1ccc(F)cc1,-39.9%
10,CCOC(=O)c1c(OCCO)nn(-c2ccccc2)c1N,14.1%
11,O=C(COC(=O)CCc1ccc(S(=O)(=O)N2CCOCC2)cc1)NC1CCCCCC1,-10.8%
12,COc1cnn(-c2ccc(Br)cc2)c(=O)c1SCc1ccccc1,-65.6%
13,O=C(NC1CCN(Cc2ccccc2)CC1)C1CCN(S(=O)(=O)c2cccc3nsnc23)CC1,-23.7%
14,Cc1ccccc1OCC(O)CN1CCN(c2ccc(Cl)cc2)CC1 (stereo not shown),-66.3%
15,Nc1n[nH]c(-c2ccc([N+](=O)[O-])cc2[N+](=O)[O-])n1,15.4%
16,COc1ccc(C(=O)NCC(=O)OCc2ccc(Cl)cc2Cl)cc1OC,-6.66%
17,CCN(CC)CCNC(=O)c1cc(-c2cccnc2)nc2ccc(S(=O)(=O)N3CCC(C)CC3)cc12,-65.1%
18,Cc1cc(N2CCN(c3cccc(C(F)(F)F)c3)CC2)n2ncnc2n1,-37%
19,CCCCNC(=S)NCCN1CCN(C(=S)NCCCC)CC1.Cl,-8.2%
20,COCCN(Cc1cc2cc3c(cc2nc1Cl)OCO3)C(=O)c1cccc(C)c1,-64.3%
21,Cl.O=[N+]([O-])c1cc(CN(CCO)CCO)ccc1O,-2.79%
22,COc1ccc2[nH]c3c(c2c1)CCNC3(C)CCc1ccc(Cl)nc1 (stereo not shown),-51.6%
23,COc1cc(CCC(=O)Nc2ccc(Cl)c(C(F)(F)F)c2)cc(OC)c1OC,13.1%

row,SMILES,"hERG current change (%, negative = inhibition) at 10uM"
1,O=C(O)CCN1CCc2ccccc21,9.02%
2,O=C(NCc1ccc(Cl)cc1)c1cccc(S(=O)(=O)N2CCCC2)c1,-30.9%
3,CN1CCN(C(=O)CCN2C(=O)/C(=C/c3cccc(Br)c3)SC2=S)CC1,11.4%
4,COc1ccc(S(=O)(=O)N2CCOCC2)cc1NC(=O)CSc1nnc2ccccn12,5.54%
5,CC(=O)NN1C(=O)c2ccccc2NC1c1ccco1 (stereo not shown),15.7%
6,CC(CCc1ccccc1)NCC(O)c1cccc([N+](=O)[O-])c1.Cl (stereo not shown),-56.2%
7,COc1ccc2cc(C(C)C(=O)N3CCC(C(N)=O)CC3)ccc2c1 (stereo not shown),17.1%
8,CCOC(=O)c1c(C)[nH]c(C)c1C(=O)C(Cc1ccccc1)N(C)C.Cl (stereo not shown),4.71%
9,Cc1cccn2c(=O)nc(SCC(=O)N3CCN(c4ccccc4)CC3)nc12,-67.6%
10,Cc1cc(N2CCOCC2)nc2ccc(NC(=S)NC(C)C)cc12,-12.4%
11,O=C(Nc1cccc(Cl)c1)OC1CN2CCC1CC2 (stereo not shown),29.5%
12,COc1ccc(CN2CCN(Cc3ccccc3F)CC2)cc1OC.O=C(O)C(=O)O,-22.6%
13,COc1ccc(-c2[nH]ncc2CN2CCCCCCC2)c(OC)c1,-54.7%
14,CCOC(=O)c1ccc2c(c1)nc(COc1ccc3ccccc3c1)n2CC,3.73%
15,Cn1nc(C(=O)NCCCN2CCCCC2)c2c1-c1ccccc1SC2,-66%
16,Cn1c(=O)n(CC(=O)N2CCOCC2)c2ccccc21,3.76%
17,CCCCC(=O)Nc1ccc(C(=O)N2CCCC(C(=O)OCC)C2)cc1 (stereo not shown),7.66%
18,O=C(Nc1ccccc1N1CCOCC1)c1ccc(F)c(S(=O)(=O)N2CCOCC2)c1,-12.6%
19,CCn1ccnc1CN(C)Cc1nc(CCC(C)C)no1,4.23%
20,Cc1cc(C(=O)NCC(=O)OCC(=O)N(C(C)C)C(C)C)ccc1[N+](=O)[O-],10.6%
21,CN1CCN(CCOC2c3ccccc3CSc3ccc(Cl)cc32)CC1.O=C(O)/C=C\C(=O)O (stereo not shown),-57.2%
22,CN(CC(=O)Nc1ccccc1Br)C(=O)CN(C)C1CCCCC1,7.12%
23,Cc1oc2c(c1C(=O)N1CCOCC1)C(=O)c1ccccc1C2=O,5.25%

row,SMILES,"hERG current change (%, negative = inhibition) at 10uM"
1,CCC(C)(C)NC(=O)CSc1nc(Cc2ccccc2)nc2ccccc12,11.5%
2,Cc1ccccc1C(=O)NCCCc1ccccc1,12.5%
3,Cc1cccc(N2CCN(C(=O)CCn3c(=O)[nH]c4ccsc4c3=O)CC2C)c1 (stereo not shown),21.5%
4,O=C(Cn1cnc2c(nnn2Cc2ccc(F)cc2)c1=O)NCc1ccc2c(c1)OCO2,-17.2%
5,O=C(NCc1ccccc1Cl)C1CCN(S(=O)(=O)c2ccc(F)cc2)CC1,-45.6%
6,OC1CCN(C(c2ccc3ncccc3c2)c2nnnn2C2CCCCC2)CC1 (stereo not shown),-31.8%
7,CCOC(=O)c1c(-c2ccccc2)csc1NC(=O)/C(C#N)=C/c1ccc(O)c(OC)c1,-7.1%
8,Cc1sc2nc(CN3CCCCC3)nc(Nc3ccc4c(c3)OCCO4)c2c1C,-85.8%
9,Cc1oc(-c2cccc(Cl)c2)nc1CN(C)C1CCOC1 (stereo not shown),0.385%
10,CN(C)S(=O)(=O)N(CC(=O)Nc1ccc2ccccc2c1)c1ccccc1,8.45%
11,O=C(Nc1ccccc1N1CCOCC1)c1ccncc1,-1.93%
12,O=C(CCS(=O)(=O)c1cccc2nsnc12)N1CCN(c2ccccc2F)CC1,-30.3%
13,Cc1ccc(S(=O)(=O)N2CCC(C(=O)NCCc3ccccc3)CC2)cc1,-0.42%
14,O=c1c2ccccc2c2ccccc2c(=O)n1Cc1ccco1,3.47%
15,COc1ccccc1NS(=O)(=O)NC(=O)c1cn(C)c2ccccc12,16.8%
16,CN1CCC(OC(=O)Cc2ccccc2)CC1.Cl,5.22%
17,N#CC(C(=O)NC1CC1)c1nc2ccccc2nc1N1CCCC1 (stereo not shown),-7.63%
18,O=c1[nH]c(=O)n(CCC2=CCCCC2)c(O)c1C=NCCCn1ccnc1,-17.6%
19,COc1cccc(C2C3=C(Nc4[nH]n(-c5ccccc5)c(=O)c42)c2ccccc2C3=O)c1 (stereo not shown),9.64%
20,CCSc1nnc(CNC(=O)C23CC4CC(CC(C4)C2)C3)n1Cc1ccccc1,-5.81%
21,CN(CCOc1ccccc1)C(=O)C1CCC(=O)N(CCc2ccc(Cl)cc2)C1 (stereo not shown),-84.9%
22,Cn1cc(CNCc2cnc3ccccn23)c(-c2ccc(Oc3ccccc3)cc2)n1,-50%
23,Cl.NC(=NCc1ccccc1)c1cccc([N+](=O)[O-])c1,-20%

row,SMILES,"hERG current change (%, negative = inhibition) at 10uM"
1,COc1ccc(CCN2CCCC(CN(C)Cc3cc(OC)ccc3OC)C2)cc1 (stereo not shown),-69.1%
2,COC(=O)c1[nH]c(C)c(/C(O)=C2\C(=O)C(=O)N(CCN(C)C)C2c2ccccc2OC)c1C (stereo not shown),15.3%
3,Cn1c(CCNC(=O)c2ccco2)nc2cc(NS(=O)(=O)c3ccccc3)ccc21,-6.01%
4,Cc1ccc(Cn2nnc3c(=O)[nH]c(C4CCN(S(=O)(=O)c5ccc(F)cc5)CC4)nc32)cc1,6.62%
5,CCOC(=O)N1CCN(C(=O)/C(=C\c2cccs2)NC(=O)c2cccs2)CC1,-71.8%
6,O=C(Nc1ccc([N+](=O)[O-])cc1)c1cc(-c2ccccn2)nc2c(Cl)cccc12,33%
7,O=C(N/C(=C/c1ccccc1Cl)C(=O)N1CCCC1)c1ccccc1,-5.15%
8,Fc1cccc(Cl)c1Cn1ncc2ccccc21,-7.36%
9,Cc1ccc(NC(=O)c2sc3nc(C)nc(N4CCN(c5ccccn5)CC4)c3c2C)c(C)c1,-40.1%
10,O=C(NCCc1c[nH]c2ccccc12)/C(=C/c1cccnc1)NC(=O)c1ccccc1,-14.3%
11,COc1ccc(-n2c(SCC(=O)Nc3cc(C)on3)nc3c(c2=O)SCC3)cc1,12.1%
12,CCOC(=O)c1cc2occc2n1CC(=O)N1CCOCC1,6.95%
13,COc1ccc(CCN(C)C/C=C/c2ccccc2)cc1OC,-64.6%
14,Cc1ccc(-c2cc([C@H]3[C@@H]4C=CCC[C@@]4(C)C(=O)N3Cc3ccccc3)ccc2F)cc1,8.75%
15,COc1ccc(NC(=O)c2sccc2OS(=O)(=O)N(C)C)cc1,11.2%
16,O=C(CSc1nnc(-c2ccccc2)o1)c1nnc(-c2ccccc2)o1,20.1%
17,CCN(CC)S(=O)(=O)c1ccc(N2CCOCC2)c(NC(=O)Cc2ccccc2)c1,-36.2%
18,CCOC(=O)C(C(=O)Nc1ccc(C)cc1)C1CCCCC1 (stereo not shown),0.407%
19,O=C(/C=C/c1cccc(F)c1)N1CCc2ccccc21,4.51%
20,CCCc1[nH]nc2c1C(c1ccc(O)c(OC)c1)C(C#N)=C(N)O2 (stereo not shown),-31.9%
21,O=C(Cc1ccccc1F)Nc1ccc(SC(F)F)cc1,14%
22,COC(=O)c1ccc(NC(=O)Cn2cnc3c(nnn3-c3cccc(OC)c3)c2=O)cc1,3.08%
